Source: PubChem BioAssay
Most compounds without a hit are left out; they make up all but 12% or so of the library.
HP1b binding inh: HTS for Inhibitors of HP1-beta Chromodomain Interactions with Methylated Histone Tails | Chromobox protein homolog 1 (Homo sapiens), P83916 | AlphaScreen HP1-beta / biotin-H3K9me3 peptide binding | Potency, µM (highest dose often 114 µM), for inactives: at the top dose activity change, negative = inhibition, most hits filed as inhibitors | 0.56% of 390,000 active; further: nearly all actives have a fitted effect of over 70% in size
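Compound inhibition of the preformed complex between 50 nM HP1-beta and 50 nM biotinylated H3K9me3 peptide was read by AlphaScreen. Buffer was PBS pH 7.4 with 0.01% Tween-20. Incubations ran 30 min at room temperature, with 10 ug/mL donor/acceptor beads.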
G9a inh: qHTS Assay for Inhibitors of Histone Lysine Methyltransferase G9a; Histone-lysine N-methyltransferase EHMT2 (Homo sapiens), Q96KQ7; Potency, µM (top dose mostly 102 µM), for the others: at the top dose activity, negative = inhibition, usual class: inhibitors; G9a H3K9 monomethylation, AlphaScreen, 2 h; 8.8% of 350,000 active; further: on the % scale 0 is the no-effect control and ±100 the full control effect; nearly all actives have a fitted effect of over 75% in size
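AlphaScreen read-out: biotin-H3K9 peptide (500 nM) methylation by 20 nM enzyme with 20 uM SAM, 2 h at room temperature after 15 min compound preincubation; anti-monomethyl H3K9 antibody plus donor/acceptor beads, 10 min dark.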
Sfp PPTase inh: qHTS Assay for Inhibitors of Bacillus subtilis Sfp phosphopantetheinyl transferase (PPTase). 4'-phosphopantetheinyl transferase ffp (Bacillus subtilis), Q9F4F7. Biochemical Sfp PPTase activity, qHTS. Potency, µM, without a hit: largest response in the series, negative = inhibition, actives largely listed as inhibitors. 3.5% of 310,000 active. AID 1490, 2009;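 further: the enzyme is Sfp with the accession as filed and its product quenches rhodamine fluorescence; 0% = enzyme reaction without inhibitor and -100% = no enzyme wells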
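Fluorescence-quenching assay: 15 nM Sfp-PPTase preincubated 15 min at room temperature with compound, then 5 uM rhodamine-CoA and 12.5 uM BHQ-2-labelled YbbR peptide added. Fluorescence (ex 525/em 598 nm) read at start and after 30 min; difference gives rate.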
BAZ2B block: qHTS Assay for Inhibitors of BAZ2B; Bromodomain adjacent to zinc finger domain protein 2B (Homo sapiens), Q9UIF8; AlphaScreen BAZ2B-H3K14Ac peptide displacement; Potency, µM (doses to about 114 µM), without a hit: at the highest dose activity change, negative = inhibition, actives largely listed as inhibitors; 4.4% of 360,000 active; further: on the % scale 0 is the no-effect control and ±100 the full control effect; nearly all actives have a fitted effect of over 60% in size
Target sequence (Q9UIF8 whole entry, looked up, the tested form may be a part): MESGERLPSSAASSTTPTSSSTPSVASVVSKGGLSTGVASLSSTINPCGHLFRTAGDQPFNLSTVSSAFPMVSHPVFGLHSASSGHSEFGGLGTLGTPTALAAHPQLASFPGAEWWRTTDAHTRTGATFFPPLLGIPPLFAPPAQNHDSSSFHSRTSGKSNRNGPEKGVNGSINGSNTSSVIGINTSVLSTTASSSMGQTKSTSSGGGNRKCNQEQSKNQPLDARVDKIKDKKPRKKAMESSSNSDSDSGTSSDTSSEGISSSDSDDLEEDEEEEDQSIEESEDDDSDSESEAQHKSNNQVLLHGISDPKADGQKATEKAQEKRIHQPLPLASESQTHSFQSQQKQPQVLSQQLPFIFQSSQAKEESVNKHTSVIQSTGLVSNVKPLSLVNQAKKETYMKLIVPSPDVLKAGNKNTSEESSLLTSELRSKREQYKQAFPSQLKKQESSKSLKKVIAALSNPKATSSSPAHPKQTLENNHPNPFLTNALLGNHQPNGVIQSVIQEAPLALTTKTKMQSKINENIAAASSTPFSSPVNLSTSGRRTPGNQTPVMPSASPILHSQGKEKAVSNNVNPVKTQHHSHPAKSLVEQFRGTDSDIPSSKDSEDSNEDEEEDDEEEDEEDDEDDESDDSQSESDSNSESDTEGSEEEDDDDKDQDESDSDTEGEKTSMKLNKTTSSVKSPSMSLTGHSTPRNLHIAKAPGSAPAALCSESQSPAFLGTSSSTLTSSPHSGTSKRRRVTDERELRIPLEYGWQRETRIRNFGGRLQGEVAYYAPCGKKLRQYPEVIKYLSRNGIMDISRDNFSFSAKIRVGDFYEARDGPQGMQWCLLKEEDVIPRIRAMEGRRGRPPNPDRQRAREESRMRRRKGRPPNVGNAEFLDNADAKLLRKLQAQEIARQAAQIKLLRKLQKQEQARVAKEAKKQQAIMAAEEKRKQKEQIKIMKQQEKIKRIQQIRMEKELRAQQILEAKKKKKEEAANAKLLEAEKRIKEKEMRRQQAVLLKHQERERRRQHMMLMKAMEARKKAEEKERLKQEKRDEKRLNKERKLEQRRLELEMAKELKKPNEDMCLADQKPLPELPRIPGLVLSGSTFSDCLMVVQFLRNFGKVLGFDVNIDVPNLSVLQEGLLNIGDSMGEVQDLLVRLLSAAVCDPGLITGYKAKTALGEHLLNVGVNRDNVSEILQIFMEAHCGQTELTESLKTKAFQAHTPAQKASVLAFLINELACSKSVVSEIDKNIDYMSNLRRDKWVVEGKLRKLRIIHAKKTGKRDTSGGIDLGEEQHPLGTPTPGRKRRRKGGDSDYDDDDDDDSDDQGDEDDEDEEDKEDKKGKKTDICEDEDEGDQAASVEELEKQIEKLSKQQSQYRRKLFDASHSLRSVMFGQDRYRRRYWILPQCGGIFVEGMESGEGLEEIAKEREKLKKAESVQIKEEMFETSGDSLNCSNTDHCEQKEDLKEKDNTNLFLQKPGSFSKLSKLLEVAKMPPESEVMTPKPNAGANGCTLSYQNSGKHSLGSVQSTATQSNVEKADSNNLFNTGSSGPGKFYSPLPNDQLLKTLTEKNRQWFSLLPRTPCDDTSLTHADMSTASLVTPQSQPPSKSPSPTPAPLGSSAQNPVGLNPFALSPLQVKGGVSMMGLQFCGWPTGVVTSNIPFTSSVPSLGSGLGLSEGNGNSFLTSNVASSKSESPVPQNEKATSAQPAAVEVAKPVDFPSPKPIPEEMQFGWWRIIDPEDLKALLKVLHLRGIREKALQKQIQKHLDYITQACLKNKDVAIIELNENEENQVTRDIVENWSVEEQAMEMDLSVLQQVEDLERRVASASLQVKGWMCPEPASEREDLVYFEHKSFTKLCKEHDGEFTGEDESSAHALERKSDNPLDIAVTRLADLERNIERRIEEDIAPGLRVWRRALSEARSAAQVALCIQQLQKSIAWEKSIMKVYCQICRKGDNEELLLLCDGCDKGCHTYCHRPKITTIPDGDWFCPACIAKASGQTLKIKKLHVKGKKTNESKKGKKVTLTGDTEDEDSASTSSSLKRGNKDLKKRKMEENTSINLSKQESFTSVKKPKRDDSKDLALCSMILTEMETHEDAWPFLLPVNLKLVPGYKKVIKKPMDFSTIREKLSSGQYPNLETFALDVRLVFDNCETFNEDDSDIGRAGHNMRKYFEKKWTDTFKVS
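Multi-concentration screen (max 110 uM) measuring displacement of acetylated histone H3 peptide from BAZ2B by AlphaScreen, using 50 nM protein, 50 nM peptide and 10 ug/mL streptavidin donor plus Ni-chelate acceptor beads.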
JMJD2A Tudor: qHTS Assay for Inhibitors of JMJD2A-Tudor Domain | Lysine-specific demethylase 4A (Homo sapiens), O75164 | AlphaScreen JMJD2A-Tudor / H3K4me3 peptide binding | Potency, µM (titrated, usually from 114 µM), for the others: top-dose activity change, negative = inhibition, actives largely listed as inhibitors | 4.4% of 390,000 active | AID 504339, 2011; further: on the % scale 0 is the no-effect control and ±100 the full control effect; nearly all actives have a fitted effect of over 50% in size
* hit, by the source's call; ? = inconclusive; nt = no result shown; [ ] = dose if it differs, or a comment. The call rests on the fitted dose curve; in most records, active means well fitted curve in the direction sought with a large enough effect; inconclusive means small, poorly fitted or top-dose-only effect, or another doubt; inactive means no such curve, though single readings can be large; an effect the other way counts as inactive or inconclusive. Potency means the concentration at half of the fitted maximal effect.

SMILES	HP1b binding inh	G9a inh	Sfp PPTase inh	BAZ2B block	JMJD2A Tudor
COc1ccc(S(=O)(=O)N2CCN(C)CC2)cc1	25.2%	11.6%[59 µM]	15.8%	-7.0%	-21.3%
O=C(Cn1c(-c2ccccc2)noc1=O)Nc1ccc(S(=O)(=O)N2CCOCC2)cc1	24.7%	-7.0%[59 µM]	3.5%	6.7%	-14.6%
COc1cccc(-c2nc(S(=O)(=O)c3ccccc3)c(N3CCCCC3)o2)c1	?	?	nt	-38.9%	-29.4%
Nc1c(C(=O)O)sc2nc3c(cc12)CCCC3	51.1%	22.4µM*	-14.9%	-24.6%	-9.6%
O=C1CC(SC2=NCCS2)C(=O)N1c1ccc(Br)cc1 (configuration not stated)	53.3%	44.7µM*	17.7%	-3.2%	6.4%[57.1 µM]
Cc1ccc(CNC(=O)CCC2CCCN(C(=O)CCC(F)(F)F)C2)o1 (configuration not stated)	38.1%	50.1µM*	?	3.2%	-8.4%
O=c1c2ccccc2sn1-c1ccc(Cl)c(S(=O)(=O)N2CCOCC2)c1	?	nt	nt	nt	14.1µM*
Cc1ccc([N+](=O)[O-])cc1S(=O)(=O)N1CCn2cccc2C1c1ccc(F)c(F)c1 (configuration not stated)	-12.0%	?	nt	?	?
NC(=O)NC(=O)C(Nc1ccc(N2CCCCC2)cc1)c1ccccc1 (configuration not stated)	?	15.8µM*	-17.1%	?	?
Cc1ccc(C)c(N2CCN(c3ncccc3[N+](=O)[O-])CC2)c1	-20.8%	-9.7%[2.33 µM]	-3.0%	31.6µM*	39.8µM*
CC(C)(C)c1ccc(OCC(=O)NCC2(N3CCOCC3)CCCCC2)cc1	54.3%	4.4%[59 µM]	nt	-17.2%	-5.3%
Nn1nnc2ccccc21	48.4%	40.9%[59 µM]	15.2%	3.1%	-16.6%
COC(=O)c1cc(Cl)ccc1NC(=O)CSc1ncc(S(=O)(=O)c2ccc(Br)cc2)c(=O)[nH]1	6.0%	-16.3%[59 µM]	nt	79.4µM*	-24.6%
COc1cc(CNCCO)cc(Br)c1OCc1ccccc1Cl	22.5%	nt	-3.3%	-1.6%	-9.0%
COc1cc(/C=C2/CCC/C(=C\c3cc(O)c(OC)c(Cl)c3)C2=O)cc(Cl)c1O	-15.5%	35.5µM*	-2.9%	?	?
CO[C@@H]1COC(=O)C/C=C\[C@@H](C)COC(=O)[C@H](COCc2ccccc2)NC(=O)C/C=C\[C@H]1C	nt	nt	21.5%	nt	nt
CC1(C)Cc2c(c(-c3ccco3)nc3sc4c(NCCN5CCOCC5)ncnc4c23)CO1	-4.3%	17.8µM*	-4.2%	-1.7%	-26.2%
O=C(Nc1cccc(-c2nc3cccnc3s2)c1)c1cccnc1Cl	41.1%	6.2%	20.3%	-23.6%	-16.9%
CN1CCN(CC(=O)N/N=C\c2c[nH]c3ccccc23)CC1	nt	15.8µM*	?	-33.9%	nt
COc1cccc(N2CC(NC(=O)c3ccc(S(=O)(=O)N4CCCCC4)cc3)CC2=O)c1 (configuration not stated)	28.2%	-12.4%[59 µM]	nt	2.9%	-17.5%
NS(=O)(=O)c1cc(C(=O)OCC(=O)Nc2ccc3c(c2)OCO3)ccc1Cl	1.3%	nt	nt	nt	-19.2%
COc1ccc(CN2C(=O)c3cccnc3C2=O)cc1S(=O)(=O)NCc1ccc(C)cc1	52.0%	-23.7%	14.7%	79.4µM*	-13.7%
CCOC(=O)c1c(NC(=O)CSc2nnc(C)s2)sc2c1CCN(C)C2	23.2%	4.47µM*	17.8µM*	-36.3%	?
CC(=O)Nc1ccc2c(c1)OCCO2	40.7%	15.4%	6.3%	-34.8%	2.1%
Cn1cccc1C1C(C#N)=C(N)OC2=C1C(=O)CCC2 (configuration not stated)	-14.5%	-7.6%[12.7 µM]	39.8µM*	?	-22.3%
SMILES	HP1b binding inh	G9a inh	Sfp PPTase inh	BAZ2B block	JMJD2A Tudor
Cc1cccc(-n2c(SCC(N)=O)nnc2-c2ccccn2)c1C	12.8%	-37.1%	10.0%	17.8µM*	79.4µM*
CC(C)(C)NC(=O)CC1C[C@H](C(=O)N2CCCCC2)[C@@]2(CCc3ccccc3)c3[nH]c4ccccc4c3CCN2C1=O (some centres not stated)	37.3%	nt	nt	nt	-12.3%
CN(CC(=O)Nc1c(Cl)cccc1Cl)C(=O)c1cccc(-n2cccc2)c1	31.6µM*	2.6%[0.501 µM]	nt	35.5µM*	14.1µM*
O=C(NCc1ccco1)c1c2c(nc3ccccc13)CCC2	?	39.8µM*	50.1µM*	50.1µM*	?
CC1CN(C(=O)C(C)N2CCN(c3ccccc3Cl)CC2)CC(C)O1 (configuration not stated)	36.6%	5.0%	22.0%	11.3%	6.7%[57.1 µM]
O=C1CCc2cccc(O)c2N1	-27.2%	nt	nt	nt	79.4µM*
COc1ccc(-c2nc(CS(=O)CC(=O)NCCC3=CCCCC3)c(C)o2)cc1 (configuration not stated)	57.2%	79.4µM*	?	-1.7%	-19.0%
O=C(Nc1ccc(Nc2ccncc2)cc1)c1ccc([N+](=O)[O-])cc1	24.5%	-27.0%	12.8%	-16.2%	-16.2%
CC(=O)Nc1ccc(S(=O)(=O)NCCC(=O)Nc2cc(C)ccn2)cc1	19.4%	9.3%[0.501 µM]	nt	8.2%	-2.8%
CC(NC(=O)c1cccc(S(=O)(=O)N(C)c2ccccc2)c1)c1cccnc1 (configuration not stated)	23.8%	nt	nt	nt	-15.6%
COc1ccc(S(=O)(=O)Nc2ccc3c(c2)C(=O)N([C@H](C)CO)C[C@H](C)[C@@H](CN(C)C(=O)Nc2c(C)noc2C)O3)cc1	36.6%	nt	nt	nt	-12.2%
COC(=O)[C@@]1(Cc2ccccc2)[C@H]2c3cc(C(=O)N4CCCC4)n(Cc4ccc(S(C)(=O)=O)cc4)c3C[C@H]2CN1C(=O)c1ccccc1	nt	nt	5.9%	nt	nt
C[n+]1cccc(CNC(=O)/C=N/O)c1	9.9%	39.8µM*	-2.5%	56.2µM*	?
S=C(Cc1ccccc1)NCCc1ccccc1	62.0%	0.5%[2.33 µM]	nt	15.6%	8.6%
Nc1ccn(C2OC(CO)C(O)C2O)c(=O)n1 (configuration not stated)	nt	nt	10.0%	nt	nt
Cc1csc(Sc2ccc(C(=O)OCC(=O)Nc3ccc(F)cc3[N+](=O)[O-])cc2[N+](=O)[O-])n1	0.0%	35.5µM*	9.4%	-33.2%	?
Cc1cccc(C(=O)Nc2cccc(C(=O)OCc3cc(=O)n4nc(C(C)C)sc4n3)c2)c1	26.3%	9.3%[59 µM]	nt	-9.5%	-7.0%
CSc1ccc(CCNS(=O)(=O)c2csc(C(N)=O)c2)cc1	40.9%	73.3%	9.9%	-22.6%	-19.1%
